Assay results reported in PubChem BioAssay (NCI).
Compounds without any hit were thinned out: in the full panel of roughly 83,000, 20% have a hit.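 Percent growth is the endpoint: 0 to 100 indicates growth inhibition (40 means 60% inhibition), 0 means no net growth, and negative values indicate cell death.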 Activity calls are given as the source filed them. Rule for the calls: active = growth percent below 10; inactive = the rest.

Experiments:
Test in all cases: NCI-60 one-dose screen, 48 h (100 = growth as untreated, 0 = no growth, -100 = all killed)
Conditions in all cases: 10 µM unless noted
[1] = tested on: NCI-H23 lung
[2] = tested on: NCI-H226 lung
[3] = tested on: NCI-H322M lung
[4] = tested on: HOP-62 NSCLC
[5] = tested on: NCI-H460 lung
[6] = tested on: HOP-92 NSCLC
[7] = tested on: NCI-H522 lung
[8] = tested on: A549/ATCC NSCLC
[9] = tested on: 786-0 renal
[10] = tested on: COLO 205 colon
[11] = tested on: DU-145 prostate
[12] = tested on: K-562 leukemia
[13] = tested on: MALME-3M melanoma
[14] = tested on: MDA-MB-231 breast
[15] = tested on: RXF 393 renal
[16] = tested on: SF-268 CNS
[17] = tested on: SF-295 CNS
[18] = tested on: SF-539 CNS
[19] = tested on: UACC-257 melanoma
[20] = tested on: M14 melanoma

Measured: growth

COC(=O)c1ccc2c(c1)c1c(C)c3cnccc3c(C)c1n2C
active: [1] -47.1% | [2] -41.1% | [3] -14% | [4] -24.7% | [5] -32.4% | [6] -16.6% | [7] -65.1% | [8] -17% | [9] -63.4% | [10] -39.9% | [11] -4.07% | [12] 1.64% | [13] -73.7% | [14] -16.7% | [15] -76.1% | [16] 3.86% | [17] -10.5% | [18] -37.5% | [19] -41.4% | [20] -88.6%

C#CCOc1cccc(Nc2ncnc3c2ncn3C2CCN(C(=O)CCl)C2)c1 (stereo not given)
inactive: [3] 87.2% | [5] 24.7% | [8] 54.6% | [17] 53.4% | [19] 13.1%
active: [1] -23.1% | [2] 1.03% | [4] 1.84% | [6] -84.5% | [7] -61.3% | [9] -72.4% | [10] -72.5% | [11] -95.4% | [12] 0.116% | [13] -84% | [14] -61.2% | [15] -79.4% | [16] -31.6% | [18] -68.5% | [20] -48.6%

[N-]=[N+]=NCC1OC(n2cnc3c(NC(=O)Nc4ccccc4)ncnc32)C2OC(=O)CC12 (stereo not given)
active: [15] -28.7%
inactive: [1] 106% | [2] 106% | [3] 99.8% | [4] 98.1% | [5] 112% | [6] 86.9% | [7] 107% | [8] 95.2% | [9] 105% | [10] 105% | [11] 109% | [12] 92.7% | [13] 96.9% | [14] 123% | [16] 103% | [17] 100% | [18] 97.8% | [19] 122% | [20] 108%

O=S(=O)(Nc1ccc2ccccc2c1)c1ccc(-c2cnc(C3CC3)o2)cc1
inactive: [1] 41.1% | [2] 62.1% | [3] 48.7% | [4] 31.6% | [5] 15.2% | [6] 54.2% | [8] 37.6% | [9] 42.7% | [11] 18% | [12] 10.4% | [13] 50.3% | [14] 52.4% | [16] 53.5% | [17] 34.2% | [19] 44.5% | [20] 19.4%
active: [7] -0.255% | [10] 1.46% | [15] 2.78% | [18] 6.39%

c1ccc(Nc2nc3c(s2)CCc2c[nH]cc2-3)nc1
inactive: [1] 91.1% | [2] 74.7% | [3] 90.5% | [4] 92.7% | [5] 100% | [6] 88.9% | [8] 91.6% | [9] 105% | [10] 98.4% | [11] 103% | [12] 66.3% | [13] 92.5% | [14] 82.7% | [15] 104% | [16] 92.5% | [17] 107% | [18] 106% | [19] 88.7% | [20] 102%
active: [7] -49.9%

O=C1NC(=O)C(c2coc3cc(Br)ccc23)=C1c1c[nH]c2ccccc12
inactive: [1] 77.5% | [2] 67.2% | [3] 77.7% | [4] 38.9% | [5] 19.5% | [6] 70.4% | [7] 51.1% | [8] 33.5% | [9] 69.5% | [10] 35.1% | [11] 65.1% | [12] 11.5% | [13] 66.2% | [14] 59.4% | [15] 75.3% | [16] 43.1% | [17] 71.1% | [18] 64.7% | [19] 72% | [20] 31.5%

CCOC(=O)C/C(=N\Nc1cc(=O)[nH]c2ccc(C)cc12)C(=O)OCC
inactive: [1] 103% | [2] 93.3% | [3] 98% | [4] 107% | [5] 104% | [6] 79.8% | [7] 99.4% | [8] 107% | [9] 109% | [10] 124% | [11] 108% | [12] 89.4% | [13] 98% | [14] 96.3% | [15] 108% | [16] 99.5% | [17] 105% | [18] 103% | [19] 105% | [20] 106%
